# Pf Dd2 growth: inhibitors of Plasmodium falciparum Dd2 growth. P. falciparum Dd2 growth, SYBR Green, 72 h. Potency, µM (titrated, usually from 28.9 µM), for inactives: at the top dose activity, negative = inhibition, actives largely listed as inhibitors. 120,000 tested, 4.3% active; active = well fitted inhibition curve with a large enough effect;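 note: plate controls were DMSO vehicle for no effect and reference drug for full effect; nearly all actives have a fitted effect of over 65% in size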
#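 Infected erythrocytes (Dd2, 0.3% parasitemia, 2.5% hematocrit final) are added to compound in RPMI-1640/Albumax II medium, grown 72 h at 37C in low oxygen, then lysed with saponin/Triton-X containing SYBR Green and read by fluorescence.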
# Starred values were filed as active, the others as inactive; i = inactive; [ ] = dose if it differs, or a comment. Shown is part of a subset that was picked to be rich in hits. Potency is the fitted concentration of half-maximal effect.
SMILES,Pf Dd2 growth
COC(=O)C1=C(C)N(Cc2cccc([N+](=O)[O-])c2)C(=O)CC1c1ccccc1Cl (stereo not given),8%
CC(C)NC(=O)N1CCCC1c1noc(CCC(=O)NC2CC2)n1 (stereo not given),-6%
CCc1ccccc1N(CC)C(=O)C1CCN(c2ncnc3c2nc2n3CCCCC2)CC1,11µM*
O=C1C2=C(Nc3ccccc3SC2c2ccc(C(F)(F)F)cc2)c2ccccc21 (stereo not given),4.5µM*
CCN(CC)C(=O)c1sc2c(c1C)c(=O)n(-c1ccc(C)c(C)c1)c(=O)n2Cc1cccc(Cl)c1,-6%
O=c1n(CC2CC2)nc2n1CCN(S(=O)(=O)c1ccc(Cl)s1)CC2,-11%
COC(=O)c1c(NC(=O)COc2cc(C)c(Cl)c(C)c2)sc2c1CCCC2,3%
COC(=O)[C@@H]1Cc2c([nH]c3ccccc23)[C@H]2C[C@@H](NCCCn3ccnc3)C[C@@H](c3ccc(Cl)c(F)c3)N21,3.2µM*
Cn1nc(C2CCN(C(=O)CCCc3ccccc3)CC2)c2c1CCOC2,i[5.79 µM]
O=C(c1ccc(F)cc1)N1CCC(OC2CCN(Cc3ccccc3)CC2)CC1,11µM*
Cc1ccc(CN2C(=O)[C@@H]3C[C@@H](O)CN3C3(CN(CC4CC4)C3)C2=O)o1,-5%[44.1 µM]
O=C(c1ccco1)N1CCCC(Cc2nc(C3CCOCC3)no2)C1 (stereo not given),1%
O=C1NC2(CCN(C(=O)c3ccc4c(c3)OCO4)C2)Oc2ccccc21 (stereo not given),-19%
O=C(NCC1CCCCC1)c1ccc(CN2C(=O)NC3(CCS(=O)(=O)CC3)C2=O)cc1,i
Cc1ccc(O[C@H]2COCC[C@H]2NC(=O)Cc2c(F)cccc2Cl)cn1,-5%
COc1ccc(NC(=O)C2CCN(c3cc(C(F)(F)F)ncn3)CC2)c(OC)c1,-10%
CCOC(=O)c1cc(-c2ccc(C)cc2)n(CCC(=O)Nc2ccc(C(C)C)cc2)c1C,8.9µM*
COc1ccc(C(=O)NCC2Cn3cccc3C(=O)N2Cc2ccccc2)cn1 (stereo not given),-25%
COc1ccc2c(c1)-c1nc(NC(=O)c3cc(Cl)ccc3OC)sc1CC2,-2%
CCOC(=O)C1(C/C=C/c2ccccc2)CCCN(C(=O)C2CCOCC2)C1 (stereo not given),-15%
CC(C)CNc1nccc(C2(c3ccccc3Cl)CCNCC2)n1,5µM*
O=C(O)C[C@@H]1CCN(C(=O)C2CCCC2)C[C@@H]1CCN(CCN1CCOCC1)c1ccccc1,-13%
COc1ccc(-c2ccc3ncc(Nc4cccc(F)c4)n3n2)cn1,i
COc1ccc(CCNC(=O)C(=O)Nc2ccccc2F)cc1,i
Cc1ccc(N2CCN(c3cc(C)nc4c(-c5ccc(Cl)cc5)c(C)nn34)CC2C)cc1 (stereo not given),i
SMILES,Pf Dd2 growth
COCCN1C(=O)c2cccn2CC1CNC(=O)c1cccc(OC)c1 (stereo not given),-7%
COc1ccc(C2Cn3nnc(C(=O)NC4CCCCCCC4)c3CO2)cc1 (stereo not given),8.9µM*
Cc1ccc(CNC(=O)CN2C(=O)C3(SCC(=O)N3c3ccc(F)cc3)c3ccccc32)cc1 (stereo not given),-18%
CN(C)C(C(=O)N1CCN(Cc2nccn2C)CC1)c1cccc(F)c1 (stereo not given),-5%
COCC1CN(C(C)=O)CC12CCN(C(=O)c1ccc(C)c(F)c1)CC2 (stereo not given),i
O=C1NC(=NC2CCCCC2)C2(CCN([S+](=O)([O-])c3ccccc3)C2)N1c1cc(F)cc(F)c1 (stereo not given),-28%
COCCNC(=O)CN1CN(c2ccccc2)C2(CCN(C(=O)C3CCCCC3)CC2)C1=O,-21%
CNC(=O)[C@@H](c1ccc(Cl)cc1)N1CCC[C@H]1C(=O)NCCOC,9%[44.1 µM]
CCn1cc(S(=O)(=O)c2ccc(C)cc2C)c(=O)c2cc(F)c(N3CCCC3)cc21,11µM*
O=C(c1ccc(Cl)cc1)N1CCC2(COc3ccncc3[S+](=O)([O-])N2)C1 (stereo not given),-12%
COc1ccc(-c2nnc(SCC(=O)NC3CCCCC3)nc2-c2ccc(OC)cc2)cc1,39%
CCOCCCn1c(=N)c(S(=O)(=O)c2ccc(C)cc2)cc2c(=O)n3cccc(C)c3nc21,-6%
COc1cc(OC)cc(C(=O)N2CCN(c3cc(-c4ccc(Cl)cc4)[nH]n3)CC2)c1,-14%
O=C(Cn1cc(C(F)(F)F)ccc1=O)N1CCC2(CCCNC2=O)C1 (stereo not given),-11%
COc1ccc(CN2CCC(N3Cc4ccccc4C3=O)CC2)cc1,-9%
Cc1ccc(-c2noc(-c3nc(Cc4ccc(F)cc4)no3)n2)cc1,16%
Cc1ccc(CSc2oc(-c3cccs3)nc2S(=O)(=O)c2ccccc2)cc1,20%
Cc1ccc(S(=O)(=O)N2CCCN(C)c3ccccc32)cc1F,-17%
COc1cc2c(cc1OC)C(COc1ccc(C(C)C)cc1)N(C(=O)c1ccc(S(=O)(=O)N3CCCC3)cc1)CC2 (stereo not given),13µM*
O=C(NC1CC1)c1nc(-c2ccc(F)cc2)c2cnccn12,11µM*
CCS(=O)(=O)N1CCCC(C(=O)Nc2ccccc2Oc2cccnc2)C1 (stereo not given),-14%
COc1ccccc1Cc1nc2ccccc2nc1SCC(=O)N1CCCCC1,-6%
CCOc1ccc(C(=O)N2CCCC(n3cc(-c4nc(C5CC5)no4)nn3)C2)cc1 (stereo not given),-29%
O=C(c1ccccc1)N1Cc2[nH]cnc2C[C@H]1c1nc(-c2ccc(Cl)cc2)no1,i
Cn1c(SCc2ccc(F)cc2)nc2ccc(C(=O)NCc3cccc(Cl)c3)cc21,10µM*
SMILES,Pf Dd2 growth
CC(C)(CC(=O)O)CC(=O)N1CCN2C(=O)N(Cc3ccccc3)C(=O)[C@H]2C1,-10%[44.1 µM]
CCCCn1cc(S(=O)(=O)c2ccc(OC)cc2)c(=O)c2cc(F)c(N3CCCC3)cc21,-12%
CCc1[nH]nc(C(=O)N2CCC(c3[nH]ncc3-c3cccc(C)c3)CC2)c1C,-15%
CCOCC(=O)N1CCn2nc(Cc3ccccc3)cc2C1,4%
Cc1cccc(NC(=O)c2ccc(N3CC4CC(C3)[C@H]3CCCC(=O)N3C4)nc2)c1 (stereo not given in full),i
O=c1[nH]c2ccccc2n1C1CCN(c2nccc(-c3cccnc3)n2)CC1,11µM*
CN(C)c1nc(-c2ccccc2)nc2c1CCN(C(=O)[C@@H](O)c1ccccc1)C2,-18%
CN1CCN(Cc2nc(C3(O)CCN(C(=O)C4CCCCC4)CC3)cs2)CC1,-13%[44.1 µM]
COc1cc2c(cc1OC)C(COc1ccc(C(C)C)cc1)N(C(=O)COc1ccccc1)CC2 (stereo not given),11µM*
COC[C@H]1CCCN1[C@@H]1[C@H](O)[C@H](CO)O[C@@H]1CNS(=O)(=O)c1cccs1,-13%
CC(=O)N1CCCC2(C1)C(=NC1CCCC1)NC(=O)N2c1cc(F)cc(F)c1 (stereo not given),-13%

# High-throughput results as filed in PubChem BioAssay.
